High-throughput results deposited in PubChem by several laboratories.
A selection: hits, their analogues and other compounds. The true share with any hit is near 4.6%.
HSF-1 act = increases HSF-1 driven luciferase reporter signal. NIH3T3-HGL HSF-1 luciferase reporter, MG132, 8 h; 100% = twice DMSO control signal. activation, % at 9 µM. 1.7% of 300,000 active. AID 504408;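 active means mean replicate activation of at least 50% with a set share of replicates each reaching 50%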;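 further: 0% = median of the neutral control wells and 100% = twice that signal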
HSF1 inhib = HSF1 inhibition. NIH3T3-HGL HSE-luciferase, MG132-induced, luminescence 8 h; active compounds read low. activity change, negative = inhibition, % at 7.5 µM (by protocol). 0.77% of 300,000 active;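 active means more than half of replicate wells show activity change below -50%, luminescence cut by over half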;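 further: luciferase reports HSF-1 transcriptional activity via heat shock element; 0% = median of DMSO wells and -100% = zero luminescence signal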
AHR act = human AHR activation; P35869; 2.5% of 320,000 active; AHR-responsive luciferase reporter cells, luminescence; activation, % at 5 µM; in the data active means activation above about 47%;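 further: 0% = vehicle wells and 100% = reference agonist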
Target sequence (P35869 whole entry, looked up): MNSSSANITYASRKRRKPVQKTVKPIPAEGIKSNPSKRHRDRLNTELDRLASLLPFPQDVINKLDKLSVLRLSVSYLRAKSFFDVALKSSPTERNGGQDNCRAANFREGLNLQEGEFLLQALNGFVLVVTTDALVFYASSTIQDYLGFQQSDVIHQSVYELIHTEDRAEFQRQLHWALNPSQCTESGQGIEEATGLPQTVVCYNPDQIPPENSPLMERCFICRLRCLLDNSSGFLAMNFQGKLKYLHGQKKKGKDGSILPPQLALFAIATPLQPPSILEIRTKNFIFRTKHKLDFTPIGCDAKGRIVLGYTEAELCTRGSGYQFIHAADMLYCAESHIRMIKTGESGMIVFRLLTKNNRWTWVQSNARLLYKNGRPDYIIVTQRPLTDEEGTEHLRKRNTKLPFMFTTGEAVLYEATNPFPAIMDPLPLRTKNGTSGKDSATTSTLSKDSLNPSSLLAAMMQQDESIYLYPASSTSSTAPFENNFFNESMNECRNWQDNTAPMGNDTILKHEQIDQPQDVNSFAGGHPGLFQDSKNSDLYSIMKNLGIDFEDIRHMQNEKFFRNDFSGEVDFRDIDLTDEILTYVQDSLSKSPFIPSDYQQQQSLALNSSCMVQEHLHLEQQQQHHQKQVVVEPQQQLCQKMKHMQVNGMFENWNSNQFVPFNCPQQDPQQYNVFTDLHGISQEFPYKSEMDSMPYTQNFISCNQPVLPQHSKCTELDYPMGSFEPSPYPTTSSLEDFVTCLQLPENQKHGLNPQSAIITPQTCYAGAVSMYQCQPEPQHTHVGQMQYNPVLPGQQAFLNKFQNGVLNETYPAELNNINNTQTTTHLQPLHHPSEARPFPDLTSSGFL
GAA850 FXN act = activators of GAA850 frataxin (FXN) promoter. HEK293 lucGAA850 FXN promoter luciferase reporter, 24 h; percent of 10 µM SAHA response. activation, % at 6 µM. 0.56% of 360,000 active;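 active means activation above the average of all compounds screened plus 3 SD, cutoff fixed separately per campaign, cut at about 7.5% in these data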;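 further: 0% = DMSO wells and 100% = 10 µM SAHA wells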
An asterisk follows results filed as active; x = no result shown.

SMILES	HSF-1 act	HSF1 inhib	AHR act	GAA850 FXN act
COCCOC(=O)c1c(NC(=O)CSc2cccc[n+]2[O-])sc(C(N)=O)c1C	72*	34	-1	-1
Cc1ccc(NC(=O)c2cc([N+](=O)[O-])ccc2NCc2cccnc2)cc1Cl	19	2	51*	1
CN1CCN(c2nc(-c3ccc(C(C)(C)C)cc3)nc3ccccc23)CC1	-84	-80*	46	-1
CC1CCN(c2ccccc2NC(=S)NC(=O)c2ccc(-c3cccc([N+](=O)[O-])c3)o2)CC1	3	-4	1	-1
COc1ccc(-c2ccc3oc(-c4ccsc4)c(-c4ccc(OC)cc4)c3c2)cc1	-13	-5	11	-3
Cc1cccc(Nc2nc(C)nc3c2oc2ccccc23)c1	-12	5	48*	0
CCCN(CC1CC1)c1nc(N)c(C#N)c(CC#N)c1C#N	72*	83	11	6
CCn1cc(C(=O)N2CCn3c(nc4ccccc43)C2)c(=O)c2ccc(C)nc21	2	-10	0	16*
O=C(O/N=C(\c1ccccc1)c1ccccn1)c1ccc(Cl)c(Cl)c1	62*	15	1	0
O=C(Nc1ccc2c(c1)C(=O)NC2=O)c1cccc(C(F)(F)F)c1	28	-3	53*	1
O=S(=O)(Nc1ccc(O)c2ccccc12)c1ccc(F)cc1	6	6	20	2
COc1cccc(Nc2nc(-c3sc(N)nc3C)cs2)c1	-19	-4	105*	0
COc1ccc(OC)c(/C=N/NC(=O)c2cc(-c3ccc(C)o3)nc3ccccc23)c1	35	-3	20	-4
COCCN(CC(=O)NCc1ccccc1)C(=O)CCC(=O)Nc1nccs1	-10	-9	1	0
COc1ccc(N2C(=O)C(Cl)=C(Nc3c(C)n(C)n(-c4ccccc4)c3=O)C2=O)cc1	19	2	2	-1
Cn1c(COc2ccccc2)nnc1SCC(=O)NCc1ccccc1	-13	-6	-2	-1
Cc1cc(N)ccc1N1CCCC1	-3	-7	7	-3
CN(C)S(=O)(=O)c1ccc(C(=O)NCCN2C(=O)S/C(=C\c3cccnc3)C2=O)cc1	2	2	0	0
Cc1ccc(C(=O)CC2(O)C(=O)N(CCc3ccccc3)c3ccc(Br)cc32)o1 (centres undefined)	22	4	22	-3
O=c1[nH]c2cc3c(cc2cc1CN(Cc1nnnn1CC1CCCO1)C1CCCCC1)OCO3 (centres undefined)	23	8	56*	1
CC(C)C[C@@]12C(=O)N(c3cccc(Br)c3)C(=O)N1[C@H](c1ccc(Cl)cc1)[C@@H]1C(=O)N(C3CCCCC3)C(=O)[C@@H]12	-9	-3	1	3
COc1cc(/C=C2/SC(=S)N(CC(=O)Nc3cccnc3)C2=O)cc(OC)c1OC	6	-3	51*	1
COC(=O)c1ccc(N=Nc2c(C)[nH]n(-c3ccccc3)c2=O)cc1	-4	-6	78*	1
CCOc1ccc(NC(=S)N(CCc2c(C)[nH]c3ccc(C)cc23)Cc2cccnc2)cc1	10	6	36	-1
Cc1nnc(NC(=O)c2csc3c2CCCC3)s1	0	-1	55*	x
SMILES	HSF-1 act	HSF1 inhib	AHR act	GAA850 FXN act
Cc1cc(C(=O)OCC(=O)Nc2ccc(F)c(F)c2F)c(C)o1	-4	0	0	2
Cc1ccc(NC(=O)OCC(F)(F)C(F)F)cc1NC(=O)OCC(F)(F)C(F)F	8	2	55*	1
O=C(Nc1cc(S(=O)(=O)N2CCOCC2)ccc1O)c1ccc2c(c1)S(=O)(=O)c1ccccc1C2=O	12	1	-2	2
CCNc1nc(NC(C)C)nc(SCCOc2ccc(C)cc2)n1	20	0	47*	3
O=c1oc2ccccc2c(N2CCCC2)c1[N+](=O)[O-]	-1	-2	2	0
Cc1ccc2c(CN(C)Cc3ccccc3)cc(=O)oc2c1C	74*	40	6	-2
COc1ccc(C2CC(c3cccc(C)c3)n3ncnc3N2)cc1 (centres undefined)	-6	0	0	1
CCOc1ccc(C(=O)Nc2nnc(C)s2)cc1OCC	-9	-5	50*	-3
Cc1cc(C)c2c(N)c(-c3nnc(SCc4ccc(Cl)cc4)n3C)sc2n1	-5	-4	4	2
CCCCCC(=O)NC(=S)Nc1ccc2oc(=O)ccc2c1	x	x	5	1
Nc1[nH]nc2c1NN(c1ccc(Cl)cc1Cl)N2	-5	-7	75*	0
O=C(NCc1ccco1)C(c1ccccc1)N(CC1CCCO1)C(=O)Cn1nnc2ccccc21 (centres undefined)	-8	3	-1	-3
CN1C(=O)C2(Oc3ccccc3C3CC(c4ccccc4)=NN32)c2ccccc21 (centres undefined)	76*	47	54*	2
C1=C(c2ccccc2)CCN(c2ncnc3nc[nH]c23)C1	-79	-75*	8	0
CC(Oc1ccc(Cl)cc1Cl)c1nc(-c2ccc(NC(=O)c3ccco3)cc2)no1 (centres undefined)	61*	27	0	2
O=[N+]([O-])c1ccccc1CCc1cnc(Cl)s1	-70	-63*	1	0
CCOC(=O)N1CCN(c2cc(NCCO)c([N+](=O)[O-])c3nonc23)CC1	-2	-3	0	1
CN(/N=C/C=C/c1ccccc1)c1cc(=O)n(C)c(=O)[nH]1	48	17	70*	1
CCSc1nc(N2CCOCC2)c2ccccc2n1	-7	1	7	3
CCCn1c(SCC(=O)NC(=O)Nc2ccc(C)cc2C)n[nH]c1=O	25	13	17	-1
Cc1c(N=C2NN=C(c3ccc(Cl)cc3)CS2)c(=O)n(-c2ccccc2)n1C	7	2	4	1
CCCC(=O)Nc1c(C(=O)OCC)[nH]c2ccccc12	1	4	58*	-1
C=CCc1cc(Cl)ccc1OC(=O)Nc1cccc(Cl)c1	8	12	15	1
CC(C)(C)OC(=O)N1CCN(C(=O)c2[nH]cnc2C(=O)NCC(=O)OCc2ccccc2)CC1	-90	-88*	6	2
O=[N+]([O-])c1ccc2c(c1)nc1n2CCN(C2CCCCC2)C1	53*	22	3	4
SMILES	HSF-1 act	HSF1 inhib	AHR act	GAA850 FXN act
CCN(CC)CCN(C(=O)c1cc2ccccc2cc1OC)c1nc2ccc(F)cc2s1	32	29	2	3
O/N=C/c1cn(-c2ccccc2)nc1-c1cccnc1	8	1	51*	0
Cc1ccccc1NC(=S)NCc1ccc2[nH]c3c(c2c1)CCCC3	-6	0	36	0
CC(=O)N1CCN(c2ccc(NC(=O)c3ccc(N4CCCC4)c([N+](=O)[O-])c3)cc2Cl)CC1	x	x	-4	1
COc1ccc(/C=C/C(=O)c2ccc[nH]2)c(OC)c1OC	15	17	25	1
S=C(N/N=C/c1ccc(Br)cc1)N1CCCCC1	55*	32	-3	5
O=C(Nn1c(-c2ccccc2)nc2ccccc2c1=O)C1CCC1	8	-4	47*	1
Brc1ccc(N=Cc2ccccn2)cc1	36	6	55*	2
CCn1c(-c2cc(Cl)ccc2OC)n[nH]c1=S	11	-4	-3	1
O=[N+]([O-])c1ccc(COc2ccc(-c3[nH]ncc3-c3ccc(Cl)cc3)c(O)c2)cc1	39	3	27	2
COC(=O)C1C(=O)C2=C(CC1C)NC(C)=C(C(=O)OCc1ccc(OC)cc1)C2c1ccc(C)o1 (centres undefined)	112*	66	0	-1
CC(=O)NC(CC(=O)NC1CCCCC1)c1ccccc1 (centres undefined)	-7	2	-1	-1
